# About 790 (34%) of roughly 2,300 compounds were called active. No rule for the calls is given here. Some of the results follow. Results with a measured potency or affinity are listed apart.
# Assay: THP-1 cell cytotoxicity, dose response, cytotoxicity control for non-replicating M. tuberculosis project (AID 489025)
# Settings: THP-1 cell viability; series mostly up to 40 µM
row,SMILES,outcome
1,O=C(Oc1cccc2cccnc12)c1cccc([N+](=O)[O-])c1,inactive
2,Cc1cc(C(=O)COc2cccc3cccnc23)c(C)n1C,inactive
3,O=C(Oc1cccc2cccnc12)c1cccc(-n2cnnn2)c1,inactive
4,O=C(Oc1ccccc1Cl)c1ccc2c(=O)n3c(nc2c1)CCC3,inactive
5,S=c1[nH]c2ccccc2o1,inactive
6,O=C1CC(N2CCN(Cc3ccccc3)CC2)C(=O)N1CCc1ccccc1 (centres undefined),inactive
7,O=C1C=CC(=O)N1N(c1ccccc1)c1ccccc1,inactive
8,Cc1c(C(=O)NNC(=O)c2csc(N3CCOCC3)n2)oc2ccccc12,inactive
9,COC(=O)C1=C(C(=O)OC)C(c2cc(Cl)ccc2O)c2sc(=O)[nH]c2S1 (centres undefined),inactive
10,O=c1oc2ccccc2c2c1nnn2CCO,inactive
11,Cc1ccc(-c2cc(C(F)(F)F)n3nc(C(=O)NCCCn4ccnc4)cc3n2)cc1C,inactive
12,c1ccc(-c2nc(NCCCn3ccnc3)c3ccccc3n2)cc1,inactive
13,Clc1cccc(-c2ccc(CNCc3ccccn3)o2)c1,inactive
14,Fc1ccc(-c2ccc(CNCc3ccccn3)o2)cc1Cl,inactive
15,Clc1ccc(-c2ccc(CNCc3ccccn3)o2)cc1,inactive
16,O=C(NCCC1=CCCCC1)c1ccc(Br)o1,inactive
17,CC(=O)c1cccc(NC(=O)C2COc3ccccc3O2)c1 (centres undefined),inactive
18,CCCc1cc(=O)n2[nH]c(C)c(-c3ccccc3)c2n1,inactive
19,Cc1ccc(C(=O)CCNc2ccc(Br)cc2)o1,inactive
20,CC(=O)n1cc(/C=C2/N=C(c3ccccc3)OC2=O)c2ccccc21,inactive
21,CCCOC(=O)c1ccc(-c2ccc(C=O)o2)cc1,inactive
22,Cc1cccc(C)c1N1C(=O)CC(N2CCSCC2)C1=O (centres undefined),inactive
23,Cc1ccc(-c2noc(CCC(=O)Nc3cccc(C#N)c3)n2)cc1,inactive
24,COC(=O)N/N=C/c1ccc([N+](=O)[O-])s1,inactive

row,SMILES,outcome
1,O=C(COC(=O)c1cccc([N+](=O)[O-])c1)NCc1cccs1,inactive
2,CCOC(=O)N/N=C\c1ccc([N+](=O)[O-])s1,inactive
3,CCCOC(=O)c1ccc(NC(=O)Cc2cccs2)cc1,inactive
4,C/C(Cn1nnc([N+](=O)[O-])n1)=N\NC(=O)c1ccncc1,inactive
5,Brc1c(CSc2nncc3ccccc23)nc2ccccn12,inactive
6,CCN(CC)c1ccc2cc(C(=O)NCc3ccc(F)cc3)c(=N)oc2c1,inactive
7,O=c1oc2ccccc2nc1/C=C(\O)c1ccc(Br)cc1,inactive
8,C/C(=N/NC(=O)c1ccco1)c1ccc(Br)s1,inactive
9,CC(C)(C)NCC1(CO)SC(N)=NC1=O (centres undefined),inactive
10,O=C(C/C=N\OCc1ccc([N+](=O)[O-])cc1)Nc1ccc(F)cc1F,inactive
11,COc1n[nH]c(C(=O)Nc2cc(F)ccc2C)c1[N+](=O)[O-],inactive
12,CCc1cc2c3c(c1)C(C)CC(C)(C)N3C(=O)/C2=C1\SC(=O)NC1=O (centres undefined),inactive
13,O=C(COC(=O)COc1ccc(Nc2ccccc2)cc1)NCc1ccco1,inactive
14,COc1ccccc1N1CCN(C(=O)c2ccc([N+](=O)[O-])s2)CC1,inactive
15,COC(=O)CC(=O)N1CCN(c2ccc(Cl)c(Cl)c2)CC1,inactive
16,CC(C)(C)c1ccc(OCCCC(=O)NC2=NCCS2)cc1,inactive
17,COc1cc(C=O)ccc1OCCOCCOc1ccc(Cl)cc1,inactive
18,O=C1/C(=C\c2ccco2)SC(=S)N1c1ccc(O)cc1,inactive
19,CCOc1cc(C=O)cc(N=Nc2cccc([N+](=O)[O-])c2)c1O,inactive
20,O=C(Oc1ccccc1)c1cccc(COC(=O)c2cnccn2)c1,inactive
21,CCOC(=O)C1CSC(CC(=O)Nc2ccc(Cl)c(Cl)c2)C(=O)N1 (centres undefined),inactive
22,CC(C)(C)NC(=O)C(=O)NNC(=O)COc1ccc(Br)cc1,inactive
23,CC(/C=C/c1ccccc1)=N\NC(=O)c1ccc2c(c1)OCCO2,inactive
24,O=C(N/N=C\C=C\c1ccco1)c1cncc(Br)c1,inactive

row,SMILES,outcome
1,CCC(=O)c1ccc(OC(=O)c2ccc(Br)o2)cc1,inactive
2,Cc1cc(C)n2[nH]c(=O)c(N=Nc3cccc(Cl)c3)c2n1,inactive
3,Clc1ccc2c(N3CCCC3)ccnc2c1,inactive
4,Cc1ccc2[nH]c(C)c(CCNC(=O)c3cc4cc([N+](=O)[O-])ccc4oc3=O)c2c1,inactive
5,O=C(COc1ccc([N+](=O)[O-])cc1)NNC(=O)c1cccs1,inactive
6,COc1ccc(OCCOC(=O)c2cccs2)cc1,inactive
7,CCCOC(=O)c1ccc(OC(=O)c2ccco2)cc1,inactive
8,CCc1ccc(OCCCC(=O)NCc2ccco2)cc1,inactive
9,c1ccc2[nH]c(NC3=NCCC3)nc2c1,inactive
10,Cc1cc2n(n1)SC(Nc1ccccc1)N2 (centres undefined),inactive
11,O=C(COC(=O)c1cc(Br)ccc1Cl)NC1CCCC1,inactive
12,COC(=O)COc1ccc2c(-c3cccc([N+](=O)[O-])c3)cc(=O)oc2c1,inactive
13,O=C(CN1CCC(NC(=O)c2cccc(F)c2)CC1)Nc1ccc(Br)cc1,inactive
14,NC(=O)C1(N2CCCCC2)CCN(C2CC(=O)N(CCc3ccccc3)C2=O)CC1 (centres undefined),inactive
15,c1ccc(OCc2nnc3sc(-c4cccs4)nn23)cc1,inactive
16,c1ccc(OCc2nn3c(-c4ccccn4)nnc3s2)cc1,inactive
17,CCOC(=O)Cn1cc(C#N)c2cccc(CC)c21,inactive
18,Cc1occc1C(=O)N/N=C/C(Br)=C\c1ccccc1,inactive
19,Cc1oc(=O)c(NC(=O)c2ccccc2)cc1C(=O)c1ccccc1,inactive
20,O=C(O)c1ccccc1-c1ccccc1C(=O)Nc1nc2ccccc2s1,inactive
21,O=C(COC(=O)c1cc(Br)ccc1O)Nc1ccc2c(c1)OCO2,inactive
22,O=C(COC(=O)c1ccc(O)cc1O)c1ccc2c(c1)OCO2,inactive
23,COc1ccc(OC(=O)c2cc3ccccc3o2)cc1,inactive
24,CCCC(O)(CCC)C(=O)NNc1ccc(C)cc1,inactive

row,SMILES,outcome
1,O=c1[nH][nH]c(-c2ccccc2O)c1C(C[N+](=O)[O-])c1cccc(Cl)c1 (centres undefined),inactive
2,O=C(CN1CCC(Cc2ccccc2)CC1)NC(=O)NC1CCCCC1,inactive
3,CC(C)[C@H]1CN=C2N(C[C@H](C)NC(=O)CCC3CCCCC3)[C@H](Cc3ccc(O)cc3)CN21,inactive
4,C[C@@H]1CN=C2N(CCNC(=O)CCC3CCCCC3)[C@H](Cc3ccc(O)cc3)CN21,inactive
5,CCCC(=O)N1CCC(Cc2ccccc2)CC1,inactive
6,O=C(c1ccccc1)C1CN(Cc2ccccc2)CCC1(O)c1ccccc1 (centres undefined),inactive
7,CC(C)CNc1nc(=S)nc(N(C)C)[nH]1,inactive
8,O=C(COc1ccc(Br)cc1)Nc1ccc([N+](=O)[O-])cn1,inactive
9,COc1ccc(Cc2nnc(-c3ccccc3)o2)cc1,inactive
10,O=C(Nc1nccs1)c1sc2ccccc2c1Cl,inactive
11,CCn1nnc(NC(=O)c2sc3ccccc3c2Cl)n1,inactive
12,NC1CCN(c2c(F)cc3c(=O)c(C(=O)O)cn(C4CC4)c3c2Cl)C1 (centres undefined),inactive
13,Cc1ccc(NC(=O)COC(=O)C(NS(=O)(=O)c2ccc(Cl)cc2)C(C)O)cc1C (centres undefined),inactive
14,CCc1ccccc1NC(=O)C1COc2ccccc2O1 (centres undefined),inactive
15,CCOCCOC(=O)c1ccc(NC(=O)C2COc3ccccc3O2)cc1 (centres undefined),inactive
16,CCOC(=O)c1cc2cc3ccccc3cc2oc1=O,inactive
17,Cc1ccc2nc(CCc3nc4ccc(C)cc4[nH]3)[nH]c2c1,inactive
18,O=C(COC(=O)CC1CCCC1)Nc1ccc(Cl)cn1,inactive
19,CC(=O)c1ccc(OC(=O)c2ccc(-n3nc(C)cc3C)cc2)cc1,inactive
20,CCOc1ccc(OCC(=O)Nc2ccc(OC)cc2)cc1,inactive
21,CCOC(=O)c1nn(-c2ccccc2)c2nc(Nc3ccccc3)cc(=O)n12,inactive
22,Cc1cc(C)n(-c2ccc(C(=O)Oc3ccc4c(c3)OCO4)cc2)n1,inactive
23,O=C(OCc1c(Cl)cccc1Cl)c1ccccn1,inactive
24,CCCN1C(=O)S/C(=C\c2ccc(N3CCOCC3)o2)C1=O,inactive

row,SMILES,outcome
1,COc1ccc2oc(=O)c(/C(C)=N/NC(=O)c3ccncc3)cc2c1,inactive
2,C/C(=N\Nc1ccc(Cl)cc1)c1c(O)cc(C)oc1=O,inactive
3,COc1cccc(C(=O)C2CCCN(CC3=Cc4cc(OC)ccc4OC3)C2)c1 (centres undefined),inactive
4,CCn1cc(C(=O)NC(C)C23CC4CC(CC(C4)C2)C3)cn1 (centres undefined),inactive
5,O=C(c1ccc(Cl)cc1)c1nnc(-c2ccncc2)o1,inactive
6,O=C(CCc1ccccc1F)N1CCN(c2ccccc2)CC1,inactive
7,Cc1ccc(S(=O)(=O)N2CCC(C(=O)OCc3ccccc3)CC2)cc1C,inactive
8,O=C(OCC(=O)N1CCN(c2ccccc2)CC1)c1ccc(Cl)cc1[N+](=O)[O-],inactive
9,O=C(OCC(=O)N1CCN(c2ccccc2)CC1)c1ccc2ccccc2n1,inactive
10,CC(NC(=O)COc1ccccc1F)C1CC2CCC1C2 (centres undefined),inactive
11,O=C(NCCc1ccccc1)c1nc(-c2cccs2)no1,inactive
12,CCOC(=O)Nc1cccc(OCC(=O)Nc2ccccc2OC)c1,inactive
13,COc1ccc(NC(=O)COc2ccccc2)cc1Cl,inactive
14,Cc1ccc(CNCc2cc(Cl)ccc2O)cc1,inactive
15,CC(Cc1ccccc1Sc1ccccc1)N(C)C (centres undefined),inactive
16,CCOc1ccccc1NC(=O)COn1nnc2ccc(Cl)cc21,inactive
17,CCOc1cccc2cc(C(=O)Nc3nccs3)c(=O)oc12,inactive
18,OC(C#CCN1CCOCC1)c1cccs1 (centres undefined),inactive
19,Cc1[nH]nc2c1C(c1ccc(OC(=O)c3ccco3)cc1)C(C#N)=C(N)O2 (centres undefined),inactive
20,CCOC(=O)CN1NC2(CCCC(C)C2)NC1=S (centres undefined),inactive
21,CCOC(=O)c1cc(-c2csc(COc3ccccc3Cl)n2)on1,inactive
22,COCCOC(=O)c1c(C)oc2ccc(OC(=O)c3ccco3)cc12,inactive
23,CC(=O)N1CCN(C(=O)CC2OC(=O)c3ccccc32)CC1 (centres undefined),inactive
